Assay outcomes deposited in PubChem BioAssay by National Center for Advancing Translational Sciences (NCATS).
This is a sample that favours compounds with a hit; in the whole collection about 12% have one here.
HP1b binding inh: HP1-beta chromodomain-methylated histone interaction inhibition; AID 540317; Potency, µM (titrated, usually from 114 µM), for the others: at the top dose activity change, negative = inhibition, usual class: inhibitors; hit rate 0.56% among 390,000; P83916; AlphaScreen HP1-beta / biotin-H3K9me3 peptide binding; further: nearly all actives have a fitted effect of over 70% in size
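Compound inhibition of the preformed complex between 50 nM HP1-beta and 50 nM biotinylated H3K9me3 peptide was read by AlphaScreen. Buffer was PBS pH 7.4 with 0.01% Tween-20. Incubations ran 30 min at room temperature, with 10 ug/mL donor/acceptor beads.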
G9a inh: blocks human histone lysine methyltransferase G9a; Q96KQ7; G9a H3K9 monomethylation, AlphaScreen, 2 h; Potency, µM (titrated, usually from 102 µM), without a hit: at the top dose activity, negative = inhibition, usual class: inhibitors; AID 504332; hit rate 8.8% among 350,000; further: on the % scale 0 is the no-effect control and ±100 the full control effect; nearly all actives have a fitted effect of over 75% in size
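Chemiluminescent proximity detection of H3K9 monomethylation, read after 10 min bead incubation in the dark. Reaction: 20 nM G9a, 500 nM biotin-H3K9 peptide, 20 uM SAM cofactor, 2 h, room temperature, following 15 min enzyme-compound preincubation.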
BAZ2B inh: BAZ2B (human) inhibition; AlphaScreen BAZ2B-H3K14Ac peptide displacement; Potency, µM (top dose mostly 114 µM), inactives show top-dose activity change, negative = inhibition, hits mostly inhibitors; hit rate 4.4% among 360,000; AID 504333; further: on the % scale 0 is the no-effect control and ±100 the full control effect; nearly all actives have a fitted effect of over 60% in size
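Inhibition is scored as reduced AlphaScreen emission. The BAZ2B/b-H3(5-23)K14Ac complex (50 nM each) in PBS pH 7.4, 0.01% Tween-20 meets compound (up to 110 uM) for 30 min at RT before bead addition.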
L3MBTL1 inh: blocks human L3MBTL1 | AlphaScreen L3MBTL1–H3K9me1 peptide binding | Potency, µM (doses to about 57.1 µM), for the others: at the highest dose activity, negative = inhibition, usual class: inhibitors | hit rate 0.66% among 230,000; further: on the % scale 0 is the no-effect control and ±100 the full control effect; nearly all actives have a fitted effect of over 60% in size
Target sequence (Q9Y468 whole entry, looked up): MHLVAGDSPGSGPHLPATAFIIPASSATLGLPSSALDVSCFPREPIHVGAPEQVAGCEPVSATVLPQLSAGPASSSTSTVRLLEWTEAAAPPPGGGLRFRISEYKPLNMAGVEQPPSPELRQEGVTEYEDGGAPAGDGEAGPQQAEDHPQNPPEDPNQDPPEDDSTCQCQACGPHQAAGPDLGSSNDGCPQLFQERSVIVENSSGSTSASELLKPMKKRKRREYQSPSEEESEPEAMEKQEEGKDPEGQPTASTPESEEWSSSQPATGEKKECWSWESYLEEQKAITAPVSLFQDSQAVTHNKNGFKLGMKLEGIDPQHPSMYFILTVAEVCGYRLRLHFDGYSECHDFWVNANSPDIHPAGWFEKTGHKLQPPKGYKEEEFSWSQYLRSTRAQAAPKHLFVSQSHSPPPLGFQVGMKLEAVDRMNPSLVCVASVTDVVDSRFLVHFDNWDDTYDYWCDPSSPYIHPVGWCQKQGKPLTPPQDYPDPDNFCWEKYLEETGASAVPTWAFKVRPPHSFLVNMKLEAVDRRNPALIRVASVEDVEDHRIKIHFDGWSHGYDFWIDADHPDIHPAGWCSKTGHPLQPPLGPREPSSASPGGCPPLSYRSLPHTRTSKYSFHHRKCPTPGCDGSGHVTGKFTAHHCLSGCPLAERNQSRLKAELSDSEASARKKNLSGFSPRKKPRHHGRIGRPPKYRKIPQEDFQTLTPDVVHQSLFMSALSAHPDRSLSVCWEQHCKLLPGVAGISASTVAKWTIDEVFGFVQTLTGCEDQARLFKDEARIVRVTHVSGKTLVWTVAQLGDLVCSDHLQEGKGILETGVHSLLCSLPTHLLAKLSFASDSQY
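AlphaScreen proximity signal between nickel-chelate acceptor and streptavidin donor beads (final 10 ug/mL) reports binding of 50 nM L3MBTL1 to 75 nM biotin-H3 K9me1 peptide; complex incubated with compounds 30 min at room temperature; cefsulodin titration as control.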
Sfp inh: Sfp phosphopantetheinyl transferase inhibition; AID 1490; Potency, µM, for the others: largest response in the series, negative = inhibition, usual class: inhibitors; Biochemical Sfp PPTase activity, qHTS; Q9F4F7; hit rate 3.5% among 310,000;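 further: the enzyme is Sfp with the accession as filed and its product quenches rhodamine fluorescence; 0% = enzyme reaction without inhibitor and -100% = no enzyme wells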
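Reaction rates are the 30-min fluorescence difference (ex 525, em 598 nm) in wells containing 15 nM Sfp, 5 uM rhodamine-CoA and 12.5 uM BHQ-2-YbbR at pH 7.6 with 10 mM MgCl2.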
JMJD2A Tudor: JMJD2A Tudor domain (human) inhibition | O75164 | AlphaScreen JMJD2A-Tudor / H3K4me3 peptide binding | Potency, µM (series often up to 114 µM), without a hit: at the top dose activity change, negative = inhibition, actives largely listed as inhibitors | hit rate 4.4% among 390,000 | AID 504339; further: on the % scale 0 is the no-effect control and ±100 the full control effect; nearly all actives have a fitted effect of over 50% in size
* marks the source's active call; other numbers are inactive results; ? = inconclusive; . = no result given; [ ] = remark or other dose. The call rests on the fitted dose curve; in most records, active means well fitted curve in the direction sought with a large enough effect; inconclusive means small, poorly fitted or top-dose-only effect, or another doubt; inactive means no such curve, though single readings can be large; an effect the other way counts as inactive or inconclusive. Potency means the concentration at half of the fitted maximal effect.

SMILES	HP1b binding inh	G9a inh	BAZ2B inh	L3MBTL1 inh	Sfp inh	JMJD2A Tudor
Cc1cccc(NC(=S)N2CCN(S(=O)(=O)c3cccc(F)c3)CC2)c1	5.8%	1.5%	-38.7%	-3.7%	11.5%	-11.1%
CCOc1ccc(C(=O)Nc2cc3c(cc2N2CCCC2)n(CC)c(=O)n3CC)cc1OCC	6.7%	44.7µM*	?	.	5.0%	-31.9%
COc1ccccc1NC(=O)CSc1nc2c(oc3ccccc32)c(=O)n1-c1ccc(C)cc1	13.6%	-36.2%[59 µM]	-13.2%	.	.	-8.0%
COc1cccc(NC(=O)c2oc3ccccc3c2NC(=O)Cc2cccc(C)c2)c1	50.9%	6.5%[59 µM]	-8.9%	.	.	-12.9%
COc1ccc(Nc2oc(/C=C/c3cccc(OC)c3)nc2C#N)cc1	28.8%	-7.3%[59 µM]	-8.3%	.	.	-21.4%
COc1ccc(SN=C2C(C)=CC(=O)C=C2C)cc1	?	15.8µM*	?	-6.0%	-10.6%	?
CCN1/C(=C2/OC(=S)N(C)C2=O)Sc2ccccc21	55.7%	?	-6.8%	1.0%	-22.1%	-5.5%
Cc1cccc(Cn2cc(C(=O)c3ccccc3)c(=O)c3cc4c(cc32)OCO4)c1	10.4%	-3.1%[59 µM]	-25.5%	.	.	-27.6%
CC(C)[C@H](N)c1nnc2n1N=C(c1ccc(Cl)cc1)CS2	43.1%	?	-9.6%	.	6.8%	8.0%
CCOC(=O)c1cc2c(=O)n3ccccc3nc2n(Cc2ccco2)c1=NC(=O)c1cc(C)cc(C)c1	14.1%	-5.3%[59 µM]	13.3%	.	.	9.9%
COc1ccc(/C=C/C(=O)NC(=S)NNC(=O)Cc2cccs2)cc1OC	10.0%	3.55µM*	5.7%	.	-3.3%	-9.3%
COCCCc1cc(F)c(S(=O)(=O)N2CCN(S(=O)(=O)c3ccc4c(c3)OCCO4)CC2)cc1F	.	.	.	.	.	-11.6%
c1cncc(-c2nc(-c3ccc4c(c3)OCCO4)cs2)c1	34.6%	1.9%	-2.4%	.	-6.8%	1.4%
COC(=O)c1c(C)oc2ccc(N(C(=O)c3ccncc3)S(=O)(=O)c3ccc(C)cc3C)cc12	-1.2%	-14.1%[59 µM]	2.9%	6.2%	0.2%	-29.7%
CC1C/C(=N\Nc2ccc(S(N)(=O)=O)cc2[N+](=O)[O-])CC(C)(C)C1 (centres undefined)	?	14.1µM*	?	-17.0%	-4.7%	?
FC(F)(F)c1cccc(N2CCN(Cc3ccoc3)CC2)c1	?	?	50.1µM*	-6.4%	?	3.55µM*
O=C(CSc1ncccc1C(=O)O)NC12CC3CC(CC(C3)C1)C2	27.1%	31.6µM*	?	-13.5%	?	1.7%
NC(=O)/C(=C/c1ccco1)C(N)=S	-7.0%	17.8µM*	-17.3%	-23.2%	17.8µM*	?
CC(=O)c1ccc(Nc2ccc(-c3ccccc3C)nn2)cc1	10.2%	.	79.4µM*	-18.4%	-6.4%	-31.6%
COc1cc(/C=C/CN2CCN(Cc3ccc(C)o3)C(CCO)C2)ccc1O (centres undefined)	-13.6%	79.4µM*	-23.6%	-13.8%	1.8%	-19.7%
Fc1ccc(-c2noc3ncnc(NCCCN4CCN(c5ccccc5)CC4)c23)cc1	-6.3%	?	-8.3%[57.1 µM]	.	.	?
CCC(=O)N(C1=C(NC(C)C)C(=O)c2ccccc2C1=O)C(C)C	-0.4%	44.7µM*	-31.1%	-14.9%	-13.2%	-23.7%
CC(C)(C)c1cn(-c2ccc(F)cc2)c(=S)[nH]1	23.4%	1.41µM*	-6.7%	.	?	25.1µM*
CCn1c(C(c2ccccc2)c2ccccc2)n[nH]c1=S	-5.0%	7.94µM*	-7.0%	.	1.5%	31.6µM*
Cn1ncc(S(=O)(=O)Cc2ccccc2)c(Cl)c1=O	-25.3%	.	?	11.6%	6.31µM*	-28.5%
O=C(O)c1cccc(Nc2ncnc3ccccc23)c1	26.2%	-29.5%[12.7 µM]	?	.	14.1%	79.4µM*
O=C(NC1CCN(Cc2ccccc2)CC1)c1ccc(Cn2c(=O)c3ccccc3n(Cc3ccc(F)cc3)c2=O)cc1	14.3%	-34.0%[59 µM]	-5.5%	.	.	-19.8%
